Reference: PubChem BioAssay AID488890 (Southern Research Specialized Biocontainment Screening …, 2010)
In all, about 320,000 compounds went through this assay and about 1,300 (0.41%) were called active. Not shown: some 3% with an inconclusive outcome. How the calls were made is not given here. Only a sample is shown. Results with a measured potency or affinity are listed apart.

experiment: growth inhibition of non-replicating M. tuberculosis (AID 488890); conditions: Mycobacterium tuberculosis non-replicating, at 25 µM, stronger effect = higher value;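 further: plate controls were DMSO cells for no effect and high antibiotic wells for full effect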

Row | Structure (SMILES) | inhibition
1 | Cc1ccc(NC(=O)CC(C)N2CCCC2)cc1 (stereo not drawn) | -3.18%
2 | NCC(O)COCCC12CC3CC(CC(C3)C1)C2 (stereo not drawn) | 8.67%
3 | CC(NCC(O)COCc1ccc(Cl)cc1)c1ccccc1 (stereo not drawn) | 78.5%
4 | O=C(Nc1nnc(C(F)(F)F)s1)c1cccnc1 | 27.8%
5 | Cc1nnc(NC(=O)c2ccccc2NC(=O)c2ccccc2)s1 | 33.7%
6 | Cc1cc(-c2n[nH]c(=S)n2-c2ccccc2C)cs1 | -13.2%
7 | COc1ccccc1NC(=O)COC(=O)/C=C/c1ccccc1[N+](=O)[O-] | 65.2%
8 | CCN1C(=O)/C(=C/c2ccc(N3CCCC3)cc2)NC1=S | 52.1%
9 | COC(=O)COc1ccc(/C=C2/NC(=O)N(CC(=O)OC)C2=O)cc1 | 9.12%
10 | Cc1cc(C)n(-c2ccc(C(=O)Nc3cccc(S(=O)(=O)N4CCCC4)c3)cc2)n1 | -4.31%
11 | C=CCn1c(SCC(=O)Nc2cc(C)cc(C)c2)nnc1-c1cnccn1 | -3.18%
12 | CC[n+]1c(/C=C/Nc2ccccc2)oc2ccc(OC)cc21 | 35.5%
13 | CC[n+]1c(/C=C/Nc2ccccc2)oc2ccccc21 | 67.7%
14 | Cc1cc(=O)oc2c3c(cc(OCC(=O)NCc4cccnc4)c12)OC(C)(C)CC3 | 7.63%
15 | CC(=O)OCCc1c2ccccc2c(CCCN(C)C)c2ccccc12 | 41.4%
16 | Cc1onc(-c2c(Cl)cccc2Cl)c1C(=O)OCC(=O)c1ccccc1 | 15.6%
17 | Cc1onc(-c2c(Cl)cccc2Cl)c1COC(=O)c1ccc(Cl)cc1 | 16.1%
18 | COc1c(F)c(F)cc2c(=O)c(C(=O)O)cn(C3CC3)c12 | 4.5%
19 | Cc1c(-n2cc(C(=O)O)c(=O)c3cc(F)c(N4CCCC(O)C4)c(F)c32)c(=O)n(-c2ccccc2)n1C (stereo not drawn) | 0.14%
20 | CCOC(=O)c1cn(C2CC2)c2c(F)c(F)c(F)cc2c1=O | -13%
21 | CC1CCc2cc(F)cc3c(=O)c(C(=O)O)cn1c23 (stereo not drawn) | 35.4%
22 | C=CCN(CC=C)C(=O)COC(=O)c1ccc(Sc2ncn[nH]2)c([N+](=O)[O-])c1 | 43.1%

Row | Structure (SMILES) | inhibition
23 | Cc1ccc(-c2ccc(SCC(=O)N3CCc4ccccc43)nn2)cc1 | -0.83%
24 | CCCc1cc(N2CCN(c3ccccn3)CC2)n2nc(C)c(-c3ccccc3)c2n1 | 2.63%
25 | Cc1cc(NC2CCCC2)n2ncc(-c3ccccc3)c2n1 | 36.8%
26 | Cc1cc(NCCCn2ccnc2)n2nc(C)c(-c3ccc(Cl)cc3)c2n1 | -1.28%
27 | CCCc1cc(N2CCCC2)n2nc(C)c(-c3ccccc3)c2n1 | 43.4%
28 | CC(=O)Nc1ccc(Nc2cc(C)nc3c(-c4ccc(Cl)cc4)c(C)nn23)cc1 | 2.43%
29 | Cc1nn2c(NCCCn3ccnc3)cc(C(C)C)nc2c1-c1ccccc1 | 75.8%
30 | Cc1cc(NCc2ccccc2)n2ncc(-c3ccccc3)c2n1 | 14.7%
31 | CC(=O)Nc1ccc(Nc2cc(C(C)C)nc3c(-c4ccccc4)c(C)nn23)cc1 | 5.77%
32 | Nc1cc(N2CCNCC2)c([N+](=O)[O-])cc1Cl | 6.14%
33 | Cc1ccc(CNC(=O)C2CCCN(C(=O)N(C)C)C2)cc1 (stereo not drawn) | -2.88%
34 | C=CCN1C(=O)c2ccc(C(=O)OCC(=O)Nc3ccccc3OC)cc2C1=O | -2.33%
35 | CC(=O)c1cc(CN2CCN(Cc3ccccc3)C(CCO)C2)cs1 (stereo not drawn) | 1.86%
36 | Cc1cc(C(=O)N(C)CC(=O)Nc2ccc(Cl)c(C(F)(F)F)c2)no1 | 6.97%
37 | Cc1c(NC(=O)COC(=O)Cn2cc(C(F)(F)F)ccc2=O)cccc1[N+](=O)[O-] | -1.08%
38 | Cc1cc(C)n2nc(SCC(=O)N(Cc3ccccc3)C3CCS(=O)(=O)C3)nc2n1 (stereo not drawn) | -1.73%
39 | Cc1cc(NCCC(C)C)n2nc(C)c(-c3ccccc3)c2n1 | 49.1%
40 | Cc1cc(Nc2ccccc2)n2nc(C)c(-c3ccccc3)c2n1 | 15.2%
41 | O=C(CCc1ccccc1)NNC(=O)c1cc(Cl)ccc1O | -5.64%
42 | O=C(CC(=O)c1ccccc1)Nc1ccc(Cl)cc1 | 51.8%
43 | COc1ccc(C(=O)CC(=O)c2ccccc2O)cc1OC | 22.7%
44 | Cc1ccc(O)c(C(=O)CC(=O)c2cccc(F)c2)c1 | -5.71%

Row | Structure (SMILES) | inhibition
45 | C/C(=N\NC(=O)CNc1cccc(Cl)c1C)C1CC1 | 2.17%
46 | CC(=O)Nc1ccc(C(=O)N2CCN(S(=O)(=O)c3ccc4c(c3)OCCCO4)CC2)cc1 | -1.17%
47 | Cc1sc(NC(=O)C2=COCCO2)nc1-c1ccc(Cl)cc1 | 3.57%
48 | c1ccc(CN2CCN(c3cnc4ccccc4n3)CC2)cc1 | 3.95%
49 | COc1cc(OC)cc(C(=O)NC(=S)NNC(=O)[C@H]2C[C@@H]2c2ccccc2)c1 | 78.5%
50 | COc1cc(C(=O)NC(=S)NNC(=O)[C@H]2C[C@@H]2c2ccccc2)cc(OC)c1OC | 62.4%
51 | CC(=O)NCCc1nc2cc(NS(=O)(=O)c3ccc(Cl)cc3)ccc2n1C | -19.6%
52 | COCCCN(CC(=O)Nc1ccc(F)cc1)S(=O)(=O)c1cccs1 | 5.35%
53 | NNC(=O)/C(=C/c1cccs1)NC(=O)c1ccccc1Cl | 1.61%
54 | Nc1ccc(C(=O)Nc2ccc(OC(F)(F)C(F)F)c(NC(=O)c3ccc(N)cc3)c2)cc1 | 20.7%
55 | CCN(CC)S(=O)(=O)c1ccc(NS(=O)(=O)c2ccc(OC)c([N+](=O)[O-])c2)cc1 | -6.27%
56 | CCn1cc(C(=O)NN)c(=O)c2cc(F)c(N3CCN(C)CC3)cc21 | -3.82%
57 | O=C(O)c1cn(C2CC2)c2cc(N3CCN(S(=O)(=O)c4ccc5c(c4)OCCO5)CC3)c(F)cc2c1=O | 79.5%
58 | CCOC(=O)c1cn(CC)c2cc(N3CCN(C)CC3)c(F)cc2c1=O | -0.72%
59 | CCCCCCCCCC(=O)N1CCN(c2cc3c(cc2F)c(=O)c(C(=O)O)cn3CC)CC1 | 6.5%
60 | CCCCCCCC(=O)N1CCN(c2cc3c(cc2F)c(=O)c(C(=O)O)cn3CC)CC1 | 72.9%
61 | CCCCCCCCC(=O)N1CCN(c2cc3c(cc2F)c(=O)c(C(=O)O)cn3CC)CC1 | 62.8%
62 | CCc1ccc(/C=N/NC(=O)Cc2ccc(OC)c(OC)c2)s1 | 9.54%
63 | COC(=O)C1=C2SC(C)C(=O)N2C(N)=C(C#N)C1c1ccc(OC)c(OC)c1 (stereo not drawn) | 5.18%
64 | CC(=O)c1ccc(NC(=O)CCC(=O)OCC(F)(F)C(F)F)cc1 | -4.72%
65 | CC(=O)Nc1ccccc1OCc1cnc(Cl)s1 | 21%
66 | Cc1cc(S(=O)(=O)Nc2cc(C)c(O)c(C)c2)c(C)s1 | 13%

Row | Structure (SMILES) | inhibition
67 | COc1ccc(-c2cc(NCc3ccccn3)n3ncnc3n2)cc1 | 55.9%
68 | COc1ccc(-c2cc(NCCc3ccncc3)n3ncnc3n2)cc1 | 24.4%
69 | C[C@H](CO)N1C[C@H](C)[C@@H](CN(C)S(=O)(=O)c2ccccc2)Oc2ccc(NC(=O)C3CC3)cc2C1=O | 6.81%
70 | Cc1cc(Br)ccc1SCC(=O)OCC(=O)NC1CCCC1 | 35.6%
71 | O=C(Nc1ccc([N+](=O)[O-])cc1)c1cncc(Br)c1 | 13.8%
72 | CC(=O)Nc1ccc(C(=O)NNC(=O)c2cc([N+](=O)[O-])cc([N+](=O)[O-])c2)cc1 | 16.3%
73 | O=C(Nc1ccc(NC(=O)c2cccc([N+](=O)[O-])c2)cc1)c1cccc([N+](=O)[O-])c1 | -7.47%
74 | Cc1csc(NC(=O)c2ccc(C(=O)Nc3nc(C)cs3)cc2)n1 | -7.26%
75 | Cc1csc(NC(=O)c2ccc(C)c([N+](=O)[O-])c2)n1 | 5.36%
76 | COc1ccc(NC(=O)c2cc([N+](=O)[O-])ccc2N2CCCC2)cc1 | -2.99%
77 | O=C(Nc1ccc(N2CCCCC2)cc1)c1cc([N+](=O)[O-])cc([N+](=O)[O-])c1 | 14.1%
78 | COc1ccc(NC(=O)c2cc([N+](=O)[O-])ccc2N2CCCCC2)cc1 | -7.4%
79 | CC1=C(C(=O)c2ccccc2)C(c2ccc(N3CCOCC3)cc2)NC(=O)N1 (stereo not drawn) | 13.5%
80 | COc1ccc(OC)c(S(=O)(=O)N2CCCC(C(=O)N3CCOCC3)C2)c1 (stereo not drawn) | -3.68%
81 | CN1CCN(C(=S)NC(=O)/C=C/c2ccccc2Cl)CC1 | -10.3%
82 | Cc1nc(C(=O)NCC(=O)c2ccc(Cl)cc2)c(C(F)(F)F)o1 | 75%
83 | O=C(CCNC(=O)Cn1ccc2ccccc2c1=O)NCc1ccc(F)cc1Cl | -3.09%
84 | NC(=O)CCC(NS(=O)(=O)c1ccc(Cl)cc1)C(=O)NCc1ccc(Cl)cc1 (stereo not drawn) | 0.33%
85 | Cc1cccc(-n2c(-c3ccc(Br)o3)n[nH]c2=S)c1 | -15%
86 | COc1cc(CNCc2ccccc2)cc(Cl)c1OC | -13.6%
87 | COc1cc(CNC2CCCC2)cc(Cl)c1OCc1ccccc1F | 78.7%
88 | COc1cc(CNC2CCCCCCC2)cc(Cl)c1OC | 9.81%

Row | Structure (SMILES) | inhibition
89 | CCOc1cccc(CNCCO)c1OCc1ccc(Cl)cc1Cl | 42.6%
90 | CCCCNCc1cc(Br)c(OCC(=O)NCc2ccccc2)c(OC)c1 | 68.2%
91 | OCCNCc1ccc(OCc2ccc(Cl)cc2Cl)cc1 | 61.3%
92 | COc1cc(CNC2CCCC2)cc(Br)c1OCC(=O)Nc1ccccc1C | 45.5%
93 | CCOc1cc(CNCCc2ccc(S(N)(=O)=O)cc2)cc(Cl)c1OCc1ccccc1 | 73%
94 | COc1ccc(-c2n[nH]c(=S)n2-c2ccc(C)cc2C)cc1 | -17.9%
95 | Cc1ccc(S(=O)(=O)CCc2nnc(N)s2)cc1C | 4.5%
96 | Cc1oc(-c2ccccc2F)nc1CSCC(=O)NC1CC1 | -0.31%
97 | Cc1c(CC(=O)O)c(=O)oc2c(C)c(OCc3ccccc3)ccc12 | -3.08%
98 | CCN(CC(=O)Nc1cccc(C(C)=O)c1)S(=O)(=O)c1ccccc1 | -4.85%
99 | O=C(c1cccnc1)N1CCN(S(=O)(=O)c2ccc3ccccc3c2)CC1 | 9.44%
100 | CC(NC(=O)CN1C(=O)NC2(CCCC2)C1=O)c1ccc2ccccc2c1 (stereo not drawn) | 9.54%
101 | CCN1CCC(NCCc2ccc(F)cc2)CC1 | -11.9%
102 | CN(C(=O)c1ccc2c(Cl)c3c(nc2c1)CCC3)c1ccccc1 | 32.3%
103 | Cc1ccc(N(CC(=O)Nc2c(C)n(C)n(-c3ccccc3)c2=O)S(C)(=O)=O)c(C)c1 | -0.1%
104 | O=P(O)(O)COc1ccccc1P(=O)(c1ccccc1)c1ccccc1 | -12.2%
105 | Cc1noc(C)c1COC(=O)COc1ccc(C#N)cc1 | 38.3%
106 | Cc1noc(C)c1COC(=O)COc1cccc2c1OC(C)(C)C2 | 39.2%
107 | O=C(Nc1ccc(N2CCN(C(=O)c3cccs3)CC2)c(Cl)c1)c1ccco1 | 9.48%
108 | O=C(Nc1ccc(N2CCN(C(=O)c3ccco3)CC2)cc1)c1cccs1 | 38.8%
